Measured values taken from the OligoGym collection.

target: DDB2; assay: pooled miR-30 sensor sort-seq; sequence = guide strand; details: shRNA
Also: reference of the scale not given here.

| Sequence | sensor-assay potency score (higher = more potent) |
| --- | --- |
| TTTAACAAATCGCCACCTCTGC | -0.868 |
| TAATACAATCTCGGAGGTCTTC | -0.478 |
| TAAAGTCTTGCAGCCTAGTTGT | -0.222 |
| TAGAGCTGACACATCATCTTCC | 0.382 |
| TAATATCCGGTAAGAATCCAGA | -0.584 |
| TCTCCTGTGACCACCATTCGGC | -0.886 |
| AACTTTTGAAATTAGGATCTGG | 0.321 |
| TTTAGTTCCAAGATAACCTTGG | 0.69 |
| AACTCGGATCTCGCTCTTCTGG | -1.5 |
| TCCATCGAACACGTCGATCGTC | -0.818 |
| TTTTGAAATTAGGATCTGGGTA | -0.102 |
| TACAACTTTTGAAATTAGGATC | -0.816 |
| TCGAACACGTCGATCGTCCTCA | -0.285 |

target: DDX28; assay: as above; details: shRNA

| Sequence | sensor-assay potency score (higher = more potent) |
| --- | --- |
| TTCCAGGAAGCTTTCATCCAGC | -0.626 |
| TATGTCTCGGGAGCTCTTCTGG | -0.986 |
| TCATCCAACACCAAGAAGGAGA | -0.925 |
| TTCGTCGGGACTGCGGACCGTG | -0.386 |
| TAATCTTGCAGCGTTGGGGGGA | -0.579 |
| TAGTGCGTGCAGCACACGGGGC | -1.65 |
| TAGTCCTGGAAGACTTCTCCTT | -1.12 |
| TAGCTGAGAGTCTTGCCACTGC | -0.373 |
| TTGACAACCAGCTCCACACCAG | -0.162 |
| TTGGATTTTGTGGTCATCCAGA | -0.675 |
| ATAATTGACAACCAGCTCCACA | -0.971 |
| TTCTGCTCTGTCACGATGCTTG | -0.667 |

target: DDX49; assay: as above; details: shRNA

| Sequence | sensor-assay potency score (higher = more potent) |
| --- | --- |
| TTGATCTGCTCCTCGATGGCGT | 0.0961 |
| TGATCTCACACTCTCTTCGCAC | -1.01 |
| TAGATGCTGGACTTGAACTTGG | -0.112 |
| TTGTGGTTGATGACCACCTGTA | -0.316 |
| TCATCCATCACCAGGAAGCGGA | -1.17 |
| TCTGTTGCGATCAGGATCCGGT | 0.242 |
| TCGTACTGTGTCACCAGCGTGA | -0.48 |
| TCTTTCTGCTTCATCATGGAGT | -0.0519 |
| TTCTTCTTGATCTGCTCCTCGA | -0.688 |
| TTTGATCTCACACTCTCTTCGC | -0.199 |
| TTGATGACCACCTGTACCGTAG | -0.168 |
| TTGATCTCACACTCTCTTCGCA | -0.0453 |

target: DEF6; assay: as above; details: shRNA

| Sequence | sensor-assay potency score (higher = more potent) |
| --- | --- |
| TTAGGGAGGAGTCACGGTGGGC | -1.27 |
| TTCAGCTGCATCAACTGCTTCA | 0.367 |
| TTGTCCAGGATGTACTTGTTGA | -0.794 |
